A short description of test [1]: NCI Yeast Anticancer Drug Screen. Data for the rad50 strain (AID 155).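 Further: 0% = growth of vehicle-only cultures of the same strain.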 As to conditions: S. cerevisiae rad50 strain growth inhibition; at 50.0 µM; stronger effect = higher value. The essentials:
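A DNA repair-deficient yeast mutant serves as the test organism; compound-induced growth inhibition is calculated against vehicle-treated cells.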

Test [2] is described as follows: NCI Yeast Anticancer Drug Screen. Data for the mec2-1 strain (AID 157). As to conditions: S. cerevisiae mec2-1 strain, at 50.0 µM, stronger effect = higher value. In a few lines:
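Strain: mec2-1 (DNA repair/cell cycle alteration). Compound exposure, then growth measured; inhibition expressed relative to vehicle.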

The nature of test [3]: NCI Yeast Anticancer Drug Screen. Data for the sgs1 mgt1 strain (AID 161).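 Further: 0% = growth of cultures given vehicle only.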 The note with it: S. cerevisiae sgs1 mgt1 strain, at 50.0 µM, stronger effect = higher value. In a few lines:
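Mutant yeast exposed to compound; growth scored against vehicle-only wells.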

Test [4] can be described thus: NCI Yeast Anticancer Drug Screen. Data for the cln2 rad14 strain (AID 165).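 Further: 0% = growth equal to vehicle treated cultures.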 As to conditions: S. cerevisiae cln2 rad14 strain, at 50.0 µM, stronger effect = higher value. In a few lines: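 Compounds are applied to the cln2 rad14 yeast strain, and growth is then compared with that of vehicle-treated cultures to give inhibition.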
Test [5] can be described thus: NCI Yeast Anticancer Drug Screen. Data for the bub3 strain (AID 167). As to conditions: S. cerevisiae bub3 mutant strain, at 50.0 µM, stronger effect = higher value. In a few lines: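 Inhibition values come from growth of compound-treated mutant yeast normalised to vehicle-treated controls.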
Test [6] can be described thus: NCI Yeast Anticancer Drug Screen. Data for the mlh1 rad18 strain (AID 175). As to conditions: S. cerevisiae mlh1 rad18 strain growth inhibition; at 50.0 µM; stronger effect = higher value. In a few lines: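 Read-out is yeast growth inhibition, calculated against vehicle-only controls. The compound was applied to a strain engineered with DNA damage repair alterations.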

Compounds without any hit were thinned out: in the full panel of roughly 79,000, 15% have a hit. Unmarked numbers belong to inactive results. Active and inactive are the calls of the source. No stated cut-off is given here; in the data, active means growth inhibition above about 70%; inactive means the rest. Where a SMILES comes first, the peptide text is derived from it. The star is where a group is joined. Boc = CC(C)(C)OC(=O)*; OcHex = C1CCC(O*)CC1; Bn = c1ccc(C*)cc1

The values that follow come from PubChem BioAssay (NCI).

`O=[N+]([O-])c1ccc(CN2CCC(C(=S)Nc3ccccc3)=C2c2ccccc2)cc1`: the growth inhibition in test [1] was 9.6%; in test [2] it was 0.3%; in test [3], 8.8%; in test [4], 9.05%; in test [5] it was -1.2%; in test [6], 12.4%.
For `CC(C)(C)CC(C)(C)c1c(O)cc(O)cc1Cl`, the growth inhibition in test [1] was 99% (active); in test [2], 99.3% (active); in test [3], 94.8% (active); in test [4], 99% (active); in test [5] it was 99.2% (active); in test [6], 99.2% (active).
For `O=C(N/N=C\c1ccc([N+](=O)[O-])cc1)Nc1ccc2ccccc2c1`, the growth inhibition in test [1] was 3.15%; in test [2], 8.1%; in test [3] it was 1.85%; in test [4] it was 8.3%; in test [5], 25.2%; in test [6], 14.1%.
Take `Nc1ccccc1OCC(=O)Nc1c(N)ncnc1N`: the growth inhibition was 0.4% in test [1]; -6.35% in test [2]; 6.85% in test [3]; 2.95% in test [4]; 5.9% in test [5]; -3.8% in test [6].
`CCOC(=O)[C@H]1Nc2ccc(Cl)cc2[C@H]2c3ccccc3O[C@H]21`: the growth inhibition was 4.85% in test [1]; -22.3% in test [2]; -23.1% in test [3]; 8.35% in test [4]; -19.7% in test [5]; -19.4% in test [6].
In the case of `Cc1nc2cc(N)c(Cl)cc2[nH]1`, the growth inhibition in test [1] was -6.5%; in test [2] it was 14.8%; in test [3], 9.95%; in test [4], -7.15%; in test [5], 10.5%; in test [6], -0.6%.
With `CC(=O)/C=C\C1CC2C=CC1C2` (stereo not drawn), the growth inhibition was -11.6% in test [1]; -10.2% in test [2]; 3.65% in test [3]; 17.1% in test [4]; -20.4% in test [5]; 31.6% in test [6].
`O=C(O)C1CC(Br)C(Br)CC1C(=O)Nc1cccc2ccccc12` (stereo not drawn): the growth inhibition in test [1] was 11.8%; in test [2], 6.45%; in test [3], 2.85%; in test [4] it was -39.3%; in test [5], 1.3%; in test [6], 32.1%.
As for `OCCSCCCSCCO`, the growth inhibition in test [1] is 17.9%; in test [2] it was -4.8%; in test [3] it was -23%; in test [4] it was 3.5%; in test [5] it was 1.1%; in test [6], -4.8%.
As for `CCOC(=O)/N=c1/nc(N(C)C)ss1`, the growth inhibition in test [1] was -18.9%; in test [2] it was -29.6%; in test [3] it was 4.15%; in test [4], -19.6%; in test [5] it was -9.4%; in test [6], -5.05%.
Consider `COc1ccccc1NS(=O)(=O)c1ccc2ncn(NS(=O)(=O)c3ccc(Cl)cc3)c(=O)c2c1`, for which the growth inhibition was 27.5% in test [1]; 15.7% in test [2]; 30.1% in test [3]; 0.05% in test [4]; 26% in test [5]; 18.1% in test [6].
`CC(=O)[C@H]1CC[C@@H]2[C@]1(C)CC=C1[C@]23C=C[C@]2(C[C@@H](O)CC[C@]12C)C(C(=O)O)C3C(=O)O` (stereo partly drawn): the growth inhibition in test [1] was 2.35%; in test [2], -18%; in test [3] it was -39.7%; in test [4] it was 4.2%; in test [5], -13.1%; in test [6] it was 7.25%.
`CC(C)CC(NC(=O)OC(C)(C)C)C(=O)NC(CCC(=O)OC1CCCCC1)C(N)=O` (stereo not drawn) (Boc-Leu-Glu(OcHex)-NH2; configuration not given here): the growth inhibition was -4.8% in test [1]; -12.4% in test [2]; -8% in test [3]; 1.5% in test [4]; 3.4% in test [5]; 8.75% in test [6].
`O=C1N=C(C=c2ccc(=Cc3[nH]c(=O)[nH]c3O)cc2)C(=O)N1`: the growth inhibition was -5.95% in test [1]; -11.4% in test [2]; -14.9% in test [3]; 13.9% in test [4]; 8.35% in test [5]; 5.7% in test [6].
For `COC(=O)CC(C)N(c1cccc(Cl)c1)S(=O)(=O)c1ccc(C)cc1` (stereo not drawn), the growth inhibition in test [1] is 52.3%; in test [2], 7.1%; in test [3] it was 76.3% (active); in test [4] it was -30.9%; in test [5], 24.1%; in test [6], 32.5%.
For the compound `CC(C)(C)OC(=O)NC1CC=CCC1NC(=O)OC(C)(C)C` (stereo not drawn), the growth inhibition in test [1] was -52.7%; in test [2] it was -11.6%; in test [3] it was -16.6%; in test [4], -19.6%; in test [5] it was -17.8%; in test [6], -29.1%.
Regarding `SCCc1ccccc1`, the growth inhibition is -8.85% in test [1]; -35.1% in test [2]; -8.9% in test [3]; -14% in test [4]; 11.9% in test [5]; -3.15% in test [6].
`O=C1NC(c2ccccc2)(c2ccccc2)C(=O)N1CCCCCCN1C(=O)NC(c2ccccc2)(c2ccccc2)C1=O`: the growth inhibition in test [1] is 8.35%; in test [2], 3.45%; in test [3] it was 4%; in test [4], 0.25%; in test [5] it was -7.15%; in test [6], 18.2%.
Take `N#Cc1ccccc1NC(=O)C(=O)C(C(=O)c1ccncc1)C1OC(=O)c2ccccc21` (stereo not drawn): the growth inhibition was -2.55% in test [1]; -17.1% in test [2]; -31.3% in test [3]; 10.1% in test [4]; -0.65% in test [5]; 5.3% in test [6].
As for `COC(=O)C(CC(C)C)NC(=O)CNC(=O)C(Cc1ccc(OCc2ccccc2)cc1)NC(=O)C(COCc1ccccc1)NC(=O)OC(C)(C)C` (stereo not drawn) (Boc-S(Bn)Y(Bn)GL-OMe; configuration not given here), the growth inhibition in test [1] is -26.8%; in test [2] it was -22.6%; in test [3] it was -23.8%; in test [4], 11.8%; in test [5], 2.65%; in test [6], -10.5%.
Turning to `CCCc1c(OC)c(=O)c2c(OC)cc(OC)c3c4c(OC)cc(OC)c5c(=O)c(OC)c(CCC)c(c1c23)c54`, the growth inhibition was 88.3% (active) in test [1]; 92% (active) in test [2]; 86.4% (active) in test [3]; 88.5% (active) in test [4]; 83% (active) in test [5]; 92.6% (active) in test [6].
Consider `Nc1cccc(Oc2ccc([N+](=O)[O-])cc2)c1`, for which the growth inhibition is 16.9% in test [1]; 25% in test [2]; 28.3% in test [3]; 17.2% in test [4]; 32.5% in test [5]; 24.7% in test [6].
Take `CCN(CC)c1ccc(N=C2C=C(C(=O)Nc3ccc(S(C)(=O)=O)cc3)C(=O)c3ccccc32)c(C)c1`: the growth inhibition in test [1] was -15.8%; in test [2], -29.5%; in test [3], 2.55%; in test [4], 6.6%; in test [5], -4.2%; in test [6], -17.2%.
`CCCC(=O)C(O)CCC` (stereo not drawn): the growth inhibition in test [1] is -20.5%; in test [2], -16.7%; in test [3], -2.6%; in test [4], -47.9%; in test [5], 1.65%; in test [6], -26.1%.
Consider `Cn1c(=O)c2c(nc(N3CCOCC3)n2CCCNCC(O)c2ccc(O)c(O)c2)n(C)c1=O` (stereo not drawn), for which the growth inhibition was -40.9% in test [1]; 4.3% in test [2]; -13.2% in test [3]; -29.9% in test [4]; -2.1% in test [5]; -21.6% in test [6].
`CCCNCc1cccc2ccnc(C)c12`: the growth inhibition in test [1] was 40.9%; in test [2] it was 9.6%; in test [3], 0.45%; in test [4], 17.6%; in test [5], 15.9%; in test [6], 28.6%.
For the compound `COc1cccc(N2C(=O)C3c4[nH]c5ccc(C)cc5c4C4CCC(C(C)(C)C)CC4C3C2=O)c1` (stereo not drawn), the growth inhibition in test [1] was 12.7%; in test [2] it was -20.1%; in test [3] it was 13%; in test [4], 2.55%; in test [5], 1.4%; in test [6] it was -5.55%.
As to `Nc1nc(-c2ccccc2)nc2nc3[nH]c(=O)[nH]c(=O)c3nc12`, the growth inhibition in test [1] was -12.3%; in test [2], 5.25%; in test [3] it was 22.8%; in test [4], 0.95%; in test [5] it was 19.1%; in test [6] it was 2.95%.
Take `O=C1CC(NC(=O)C(F)(F)F)c2c(Br)sc(N3CCNCC3)c21` (stereo not drawn): the growth inhibition in test [1] was 6.05%; in test [2], 12.1%; in test [3], -25.2%; in test [4], -2.2%; in test [5] it was -2.65%; in test [6] it was -30.4%.
Take `COc1cc([N+](=O)[O-])c2nccc(C)c2c1`: the growth inhibition was 13.1% in test [1]; 6.1% in test [2]; -0.6% in test [3]; -5.05% in test [4]; -5.1% in test [5]; 18.6% in test [6].
Consider `Nc1c(OS(=O)(=O)c2ccccc2)cccc1OS(=O)(=O)c1ccccc1`, for which the growth inhibition was 20.8% in test [1]; -2.45% in test [2]; 18.8% in test [3]; 20.7% in test [4]; 39.7% in test [5]; 37.1% in test [6].
For `COc1ccccc1-n1nnc2c(N)nc(N)nc21`, the growth inhibition is 7.05% in test [1]; -12.2% in test [2]; -13.2% in test [3]; 4.05% in test [4]; -22.1% in test [5]; -9.25% in test [6].
For the compound `ONc1ncnc2[nH]cc(Br)c12`, the growth inhibition was 4% in test [1]; -6.8% in test [2]; -5.65% in test [3]; 2.6% in test [4]; -4.5% in test [5]; 9.7% in test [6].
On to `COc1ccc(C2C(Cl)C(=O)N2NC(=O)c2ccc(NC(C)=O)cc2)cc1` (stereo not drawn), for which the growth inhibition in test [1] is -47.9%; in test [2] it was -20.8%; in test [3], -49.9%; in test [4], -9.35%; in test [5], -50%; in test [6] it was -54%.
`O=C(/C=C(\Br)c1ccccc1)c1ccccc1`: the growth inhibition in test [1] was 99.3% (active); in test [2], 99.5% (active); in test [3], 99.8% (active); in test [4], 99.2% (active); in test [5], 98.9% (active); in test [6], 99.3% (active).
Take `CCCOc1ccc(C(=O)O)cc1`: the growth inhibition in test [1] was 10.8%; in test [2] it was 7.85%; in test [3] it was 6.3%; in test [4], -2%; in test [5], -14.8%; in test [6] it was 4.15%.
On to `COC(=O)NC1CC/C=C\CCC1I` (stereo not drawn), for which the growth inhibition in test [1] is 12.8%; in test [2] it was 10%; in test [3], 8.1%; in test [4], 12.9%; in test [5], 22.9%; in test [6] it was 4.7%.
`CC(=O)NCCc1ccc(C(=O)O)cc1`: the growth inhibition was -17% in test [1]; -1% in test [2]; 2.2% in test [3]; -34.2% in test [4]; -11.4% in test [5]; 3.65% in test [6].
